Bioassay records as filed in PubChem.
Hits are enriched below; roughly 4.7% of the tested compounds scored in any of these assays.
EBI2 antag – EBI2 (human) antagonism; P32249; EBI2 beta-arrestin recruitment, luminescence, 7a,25-OHC stimulated; inhibition, % at 5 µM; actives 0.81% (n = 360,000); in the data active means inhibition above about 38%;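 further: enzyme fragment complementation signal reports receptor beta-arrestin coupling in cells; 0% = agonist plus DMSO wells and 100% = wells without agonist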
Target sequence (P32249 whole entry, looked up, the tested form may be a part): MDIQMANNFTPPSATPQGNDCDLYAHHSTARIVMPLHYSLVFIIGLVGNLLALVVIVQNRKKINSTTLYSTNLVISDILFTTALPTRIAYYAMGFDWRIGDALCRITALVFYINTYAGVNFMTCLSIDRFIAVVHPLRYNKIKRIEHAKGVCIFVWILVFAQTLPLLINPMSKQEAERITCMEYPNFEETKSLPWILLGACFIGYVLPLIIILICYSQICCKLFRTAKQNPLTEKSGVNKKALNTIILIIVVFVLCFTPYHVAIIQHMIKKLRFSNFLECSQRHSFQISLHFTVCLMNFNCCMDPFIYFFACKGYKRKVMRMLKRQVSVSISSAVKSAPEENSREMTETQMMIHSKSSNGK
PfHsp90 yeast 2 – inhibits growth of yeast expressing Plasmodium falciparum Hsp90; S. cerevisiae expressing PfHsp90, BacTiter-Glo ATP, 48 h; yeast lacking PDR1 and PDR3 efflux regulators; inhibition, % at 9.4 µM; actives 0.32% (n = 310,000);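 active means every replicate shows inhibition above about 80%, whatever the replicate mean, limit read from the data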;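 further: 0% = DMSO neutral controls and 100% = 20 µM radicicol positive controls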
tim23-1 inh – inhibits growth of tim23-1 mutant yeast | S. cerevisiae tim23-1 growth, BacTiter-Glo luminescence, 24 h | inhibition, % at 20 µM | actives 1.3% (n = 330,000);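 active means growth inhibition of the mutant yeast at or above 50%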;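 further: temperature-sensitive mutant grown at 25 °C; plate controls were DMSO-treated mutant yeast for no effect and medium wells lacking yeast for full effect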
tim10-1 inh – tim10-1 yeast growth inhibition; S. cerevisiae tim10-1 ts strain growth, BacTiter-Glo, 24 h; inhibition, % at 20 µM; actives 2.2% (n = 330,000);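 active means inhibition of at least 40%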;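 further: mutant grown at 25 °C; 0% = DMSO wells with yeast and 100% = wells holding no yeast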
TIM10 inh – growth inhibitors of TIM10 yeast strain; AID 463195; inhibition, % at 10 µM; S. cerevisiae TIM10 strain growth, BacTiter-Glo luminescence, 24 h; actives 1.4% (n = 330,000);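 active means inhibition of 40% or more at the single tested concentration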;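 further: wild-type TIM10 isogenic control strain grown at permissive 25 °C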
SKKanGAS inh – inhibitors of SKKanGAS S. pyogenes growth in kanamycin (SK-promoter or general growth effect); BacTiter-Glo, 6 h; inhibition, % at 7.5 µM; actives 1.3% (n = 300,000);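 active means mean replicate score, as percent of positive control median, at least 50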;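 further: strain carries kanamycin resistance gene driven by streptokinase promoter and grows in 40 µg/ml kanamycin; loss of luminescence reflects streptokinase promoter inhibition or plain growth inhibition; 0% = median of DMSO wells and 100% = positive control at its reference dose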
tim23-1 confirm – confirmation of tim23-1 mutant yeast growth inhibitors. inhibition, % at 20 µM. S. cerevisiae tim23-1 growth, BacTiter-Glo luminescence, 24 h. actives 83% (n = 4,400). shares compounds with tim23-1 inh;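 active means inhibition above about 39% in either of two replicate wells at 20 µM, limit read from the data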;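 further: temperature-sensitive tim23-1 mutant grown at 25 °C; 0% = DMSO wells with yeast and 100% = medium wells without yeast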
An asterisk follows results filed as active; nt = no result given.

SMILES	EBI2 antag	PfHsp90 yeast 2	tim23-1 inh	tim10-1 inh	TIM10 inh	SKKanGAS inh	tim23-1 confirm
COc1ccccc1/C=C/C(=O)OCC(=O)c1c(N)n(C)c(=O)n(C)c1=O	-17	11	95*	8	-8	6	0
Cc1[nH]c2c(Br)cccc2c1[C@H]1[C@@H](CC#N)C1(C)C	14	-14	51*	34	33	14	46*
O=C(Nc1ccc(F)cc1)c1nc(S(=O)(=O)Cc2ccccc2)ncc1Cl	42	96*	61*	31	3	-6	-126
CCn1c(-c2ccccc2)csc1=Nc1ccc(O)cc1	4	-9	58*	40	35	13	39*
COc1cc(CN2CCN(c3cccc(C)c3C)CC2)cc(Br)c1O	2	nt	55*	26	21	3	45*
Cc1cc(C)c2c(c1)OC(=O)CC2c1ccccc1C (stereo not drawn)	9	-30	54*	26	-1	nt	29
O=C(CN(c1cc(Cl)ccc1Cl)S(=O)(=O)c1ccccc1)N1CCOCC1	3	-16	17	17	11	-1	nt
CCOC(=O)C1=C(C)N=c2s/c(=C\c3ccncc3)c(=O)n2C1c1ccc2c(c1)OCO2 (stereo not drawn)	36	nt	53*	40	23	0	49*
Cc1cccc(N=Nc2cnc(N)s2)c1	5	8	52*	28	22	-5	53*
COc1ccc(N=CC2=C(Nc3ccc(OC)cc3)c3c(C)nn(-c4ccccn4)c3CC2)cc1	nt	nt	51*	20	17	nt	52*
O=C(NCC1CCCO1)c1cnn2c(C(F)F)cc(C3CC3)nc12 (stereo not drawn)	5	10	2	0	4	0	nt
CCOC(=O)c1cccc(OC(=O)CCNC(=O)c2ccc(Cl)cc2)c1	-4	3	57*	-12	21	nt	51*
COc1ccc(-c2cn3c(C)c(C(=O)N4CCCc5ccccc54)sc3n2)cc1	25	-17	53*	20	0	35	59*
Cn1c(=NC(=O)CCl)sc2ccccc21	-1	-60	57*	34	13	-3	36
Cc1ccc(/C=C2/NC(=O)N(Cc3ccccc3)C2=O)o1	-2	7	68*	25	2	6	58*
Cc1nc2ccc(NS(=O)(=O)c3ccc(Br)cc3)cc2s1	-4	18	51*	10	17	nt	34
CCOc1cc(-c2nc3ccccc3s2)ccc1O	-9	-32	59*	35	27	-6	37
Fc1ccc(CNc2nc(-c3ccccc3)nc3ccccc23)cc1	1	-25	21	-3	17	3	nt
O=C(c1ccc(Cl)cc1)N1CCN(C(=O)c2ccco2)CC1	10	15	11	-2	-4	0	nt
Cc1cccc(Nc2nc(-c3cccs3)cs2)n1	14	0	44	6	30	7	nt
O=C(Nc1nc2ccccc2s1)C1CCCN1S(=O)(=O)c1ccc(Cl)cc1 (stereo not drawn)	15	nt	55*	40	7	34	50*
C/C(=N\NC(=O)Cc1ccccc1)c1ccc(Br)s1	12	10	3	5	-1	-5	nt
COc1ccc(-n2c(=S)[nH]c3cc(C(=O)N4CCN(c5ccccc5)CC4)ccc3c2=O)c(OC)c1	7	9	-15	0	-2	30	nt
O=C(Nc1ccc([N+](=O)[O-])cc1)N1CCCCCC1	-6	-20	23	17	10	-1	nt
Cc1[nH]c2ccccc2c1C(=O)/C=C/c1ccccc1	12	30	64*	27	14	-3	56*
SMILES	EBI2 antag	PfHsp90 yeast 2	tim23-1 inh	tim10-1 inh	TIM10 inh	SKKanGAS inh	tim23-1 confirm
Cc1nn(-c2ccccc2)c(C)c1[N+](=O)[O-]	-3	7	-4	-8	-19	7	nt
Cc1ccc2nc(NC(=O)COC(=O)c3cccnc3)sc2c1	1	nt	53*	-15	31	nt	60*
COc1ccc(N2C(=O)CC(NCc3cccs3)C2=O)cc1 (stereo not drawn)	1	-24	55*	-4	1	0	13
COc1cc(CN2C[C@@H](CO)O[C@@H](n3cnc4c(NC5CCCC5)ncnc43)C2)cc(OC)c1OC	-9	nt	nt	nt	nt	nt	nt
CC(=O)N1c2ccc(S(=O)(=O)N3CCCC3)cc2CC1C(=O)NCc1ccccc1F (stereo not drawn)	2	5	18	15	7	-11	nt
CCc1sc(C(=O)Nc2nccs2)cc1C	2	-4	54*	25	6	59*	58*
Cc1ccc(C(=O)N2c3ccccc3Sc3ccccc32)cc1	-11	nt	nt	nt	nt	nt	nt
COc1cc(OC)c(OC)cc1/C=C1\CCC/C(=C\c2cc(OC)c(OC)cc2OC)C1=O	-25	14	33	31	24	22	nt
Cn1ccc2c(N3CCCCCCC3)cc3c(c21)C1CCC3O1 (stereo not drawn)	-11	nt	nt	nt	nt	nt	nt
CC1CCc2c(c3ccccc3n2C(=O)CCl)C1 (stereo not drawn)	10	10	69*	39	31	-5	56*
CCC(=O)Nc1cccc(C(=O)c2ccc(C)c(C)c2)c1	-20	nt	30	21	23	2	nt
CC(=O)Nc1ccc(N=Nc2ccccc2)cc1[N+](=O)[O-]	-12	nt	nt	nt	nt	nt	nt
CCN1CCN(c2cc(-c3ccccc3)nc3cc(-c4cccc(F)c4)nn23)CC1	6	13	53*	26	25	20	33
Cc1ccc(-c2nc3ccc(Cl)cc3c(=O)n2O)cc1	-1	15	63*	8	38	70*	55*
COc1cccc(/C=N/NC(=O)c2c(-c3ccccc3)noc2C)c1O	-3	nt	32	25	24	19	nt
CC(C)CC1Nc2ncnc(N3CCN(c4ccccc4)CC3)c2N(Cc2ccccc2)C1=O (stereo not drawn)	1	-13	38	27	14	9	nt
C[C@H](CO)N1C[C@H](C)[C@@H](CN(C)C(=O)c2ccc3ccn(C)c3c2)OCc2cn(nn2)CCCC1=O	-8	nt	nt	nt	nt	nt	nt
COC(=O)c1ccc2c(=O)[nH]c(COC(=O)c3c(-c4ccccc4)noc3C)nc2c1	0	-8	6	4	8	-5	nt
O=C(COc1ccccc1)Nc1cccc(-c2nn[nH]n2)c1	-8	17	5	1	5	9	nt
CCn1cc(Br)c(C(=O)Nc2ccc(Cl)cc2Cl)n1	5	-28	94*	39	20	7	38
CCOC(=O)c1nnsc1NC(=O)Nc1ccc(OC)cc1	-2	-6	84*	-14	8	6	2
Cc1ccc(C2(c3ccc(C)cc3)CC2C(=O)Nc2ccc([N+](=O)[O-])cc2O)cc1 (stereo not drawn)	29	29	50*	-25	27	105*	18
Cc1ccc(NC(=O)C2CCCN(C(=O)c3ccc(Cl)cc3)C2)cc1C (stereo not drawn)	15	-10	4	6	1	7	nt
NCCCCc1ccc2ccc3cccc4ccc1c2c34	-14	12	50*	32	7	nt	9
Cc1sc(-c2ccncc2)nc1OC(=O)c1ccccc1	-18	-6	11	3	-6	-5	nt
COc1cc(C(=O)N2C(=O)CCC2=O)cc(OC)c1OC	2	34	16	-5	7	-8	nt
